Results: article PMC5540273 (PLoS ONE, 2017)

Experiments:
Settings in all cases: concentration: 1 μM,replicates: in singlicate; n = 1
CAMK1 = test system: CAMK1
CAMK2A = test system: CAMK2A
CAMK2B = test system: CAMK2B
CAMK2D = test system: CAMK2D
CAMK2G = test system: CAMK2G
CAMK4 = test system: CAMK4
CAMKK1 = test system: CAMKK1
CAMKK2 = test system: CAMKK2
CASK = test system: CASK
CDC2L1 = test system: T1, CDC2L1
T1 construct: gene CDK11B

CDC2L2 = test system: CDC2L2
CDC2L5 = test system: T2, CDC2L5
T2 construct: gene CDK13

CDK11 = test system: T3, CDK11
T3 construct: gene CDK19

CDK2 = test system: CDK2
CDK3 = test system: CDK3
CDK4-cyclinD1 = test system: CDK4-cyclinD1
CDK4-cyclinD3 = test system: CDK4-cyclinD3
CDK4 = test system: CDK4
CDK5 = test system: CDK5
CDK7 = test system: CDK7
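Also: KINOMEscan kinase panel screen.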

Row | Compound | %Inh (CAMK1) [%] | %Inh (CAMK2A) [%] | %Inh (CAMK2B) [%] | %Inh (CAMK2D) [%] | %Inh (CAMK2G) [%] | %Inh (CAMK4) [%] | %Inh (CAMKK1) [%] | %Inh (CAMKK2) [%] | %Inh (CASK) [%] | %Inh (CDC2L1) [%] | %Inh (CDC2L2) [%] | %Inh (CDC2L5) [%] | %Inh (CDK11) [%] | %Inh (CDK2) [%] | %Inh (CDK3) [%] | %Inh (CDK4-cyclinD1) [%] | %Inh (CDK4-cyclinD3) [%] | %Inh (CDK4) [%] | %Inh (CDK5) [%] | %Inh (CDK7) [%]
1 | NC(=O)c1ccc(-c2cc3ncnc(SCC(=O)O)c3s2)cc1 | 0 | 0 | 0 | 0 | 0 | 0 | 75 | 81 | 0 | 0 | 0 | 0 | 0 | 0 | 0 | 1 | 0 | 0 | 18 | 58
2 | CN(c1ccccc1CNc1nc(Nc2ccc3c(c2)CC(=O)N3)ncc1C(F)(F)F)S(C)(=O)=O | 0 | 22 | 18 | 0 | 59 | 0 | 58 | 64 | 0 | 0 | 0 | 0 | 0 | 58 | 55 | 0 | 34 | 0 | 83 | 67
3 | Cl.Nc1n[nH]c2cc(-c3ccccn3)ccc12 [GSK2189892] | 23 | 0 | 0 | 2 | 24 | 0 | 0 | 9 | 0 | 1 | 23 | 0 | 2 | 0 | 0 | 0 | 0 | 0 | 0 | 0
4 | CC(C)S(=O)(=O)N1CCN(Cc2ccc3c(c2)nc(NC(=O)c2ccsc2)n3C[C@H](O)c2ccccc2)CC1 [GW635815] | 25 | 0 | 0 | 11 | 39 | 0 | 44 | 61 | 22 | 0 | 4 | 0 | 6 | 0 | 25 | 0 | 0 | 42 | 0 | 8
5 | CS(=O)(=O)c1cccc(CNc2nc(Nc3ccc4c(c3)[C@@H]3C[C@@H]4CNC3=O)ncc2C(F)(F)F)c1 | 1 | 0 | 0 | 0 | 0 | 0 | 41 | 15 | 0 | 0 | 0 | 2 | 0 | 46 | 33 | 97.1 | 96.4 | 60 | 82 | 94
6 | CS(=O)(=O)Nc1ccc(-c2ccnc3[nH]ccc23)cc1 [GSK993273] | 36 | 6 | 7 | 16 | 24 | 0 | 8 | 0 | 21 | 0 | 0 | 0 | 45 | 0 | 15 | 0 | 0 | 0 | 0 | 37
7 | Cc1n[nH]c2cc(Nc3ccnc(Nc4cccc(CN5CCOCC5)c4)n3)ccc12 [GW682569] | 43 | 0 | 0 | 5 | 0 | 0 | 21 | 13 | 0 | 7 | 24 | 0 | 19 | 0 | 5 | 0 | 0 | 31 | 0 | 0
8 | CSc1nccc(-c2c(-c3ccc(F)cc3)ncn2CCCN2CCOCC2)n1.Cl [SB-217146] | 6 | 0 | 0 | 0 | 0 | 0 | 0 | 0 | 0 | 0 | 0 | 0 | 0 | 0 | 0 | 0 | 0 | 16 | 0 | 12
9 | Cl.Cl.NC[C@H](CC1CCCCC1)NC(=O)c1ccc(-c2ccnc3[nH]ccc23)s1 [GSK1581428] | 37 | 0 | 0 | 7 | 5 | 0 | 40 | 27 | 4 | 0 | 0 | 0 | 4 | 11 | 0 | 0 | 23 | 25 | 0 | 94.6
10 | COc1cc2nccc(Nc3ccc(Oc4ccccc4)cc3)c2cc1OC.Cl [GI261656] | 20 | 0 | 0 | 16 | 18 | 0 | 7 | 17 | 0 | 0 | 28 | 0 | 0 | 0 | 0 | 0 | 0 | 44 | 0 | 0
11 | O=C(NCC1CC1)c1ccc(-c2cc(C(=O)NC3CC3)ccc2F)cc1 [GW810445] | 0 | 0 | 0 | 0 | 0 | 0 | 0 | 0 | 41 | 0 | 0 | 7 | 32 | 0 | 7 | 0 | 0 | 1 | 0 | 0
